Reference: the supplement of paper PMC13094657
± gives the standard deviation of the averaged measurements.

Tests used:
[1] = tested on: MDA-MB-231; assay: cell viability relative to vehicle unstimulated control (fraction); higher = more viable cells; details: pre-treatment time: 18 h then 24 h IFNg/TNF
[2] = tested on: MDA-MB-231; assay: kynurenine production, fold change vs DMSO IFNg/TNF control; higher = more kynurenine produced (less inhibition); details: pre-treatment time: 18 h then 24 h IFNg/TNF
In short: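 MDA-MB-231 cells (7 × 10^4/well, 96-well plates, seeded 24 h earlier) were pre-treated 18 h with each natural product in 0.1% DMSO, then stimulated 24 h with IFNγ (1 U/ml) and TNF (6.25 ng/ml) at 37°C. Supernatant kynurenine was read at 492 nm after trichloroacetic acid and p-dimethylaminobenzaldehyde treatment, against 0–100 μM standards. Kynurenine production is the fold change over cytokine-stimulated vehicle wells on the same plate, averaged over duplicate plates in the first screening round.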
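For cell viability relative to vehicle unstimulated control in this document: viability of the cells left after supernatant collection, read with Deep Blue dye added for 4 h, as absorbance at 570 nm minus 600 nm.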

Row | Structure (SMILES) | cell viability [1] | kynurenine production [2]
1 | C=C1C(=O)O[C@H]2C[C@@H](C)[C@@H]3CCC(=O)[C@@]3(C)[C@@H](OC(C)=O)[C@H]12 [Ergolide] (compound dose: 10 uM) | 0.992 ± 0.072 | 0.246 ± 0.13
2 | C=C1C(=O)O[C@@H]2C[C@@]3(C)CCC[C@H](C)C3=C[C@H]12 [Alantolactone] (compound dose: 10 uM) | 0.909 ± 0.023 | 0.0823 ± 0.017
3 | CC1=CC[C@@H](C(C)(C)O)CC1 [α-Terpineol] (compound dose: 10 uM) | 1.02 ± 0.059 | 0.896 ± 0.0054
4 | CSC(=O)OCC1=C[C@H](O)[C@H]2C(C(=O)O)=CO[C@@H](O[C@@H]3O[C@@H](CO)[C@@H](O)[C@@H](O)[C@H]3O)[C@H]12 [Paederosidic acid] (compound dose: 10 uM) | 1.14 ± 0.012 | 1.07 ± 0.07
5 | CC1(C)CC[C@]2(C(=O)O[C@@H]3O[C@H](CO)[C@@H](O)[C@H](O)[C@H]3O)CC[C@]3(C)C(=CC[C@@H]4[C@@]5(C)CC[C@H](O[C@@H]6O[C@H](C(=O)O)[C@@H](O[C@@H]7O[C@@H](CO)[C@H](O)[C@H]7O)[C@H](O)[C@H]6O)C(C)(C)[C@@H]5CC[C@]43C)[C@@H]2C1 [Araloside A] (compound dose: 10 uM) | 1.05 ± 0.032 | 1.31 ± 0.014
6 | CC(C)=CCC[C@@H](C)[C@@H]1CC[C@]2(C)C3=C(CC[C@@]12C)[C@@]1(C)CC[C@H](O)C(C)(C)[C@@H]1CC3 [Euphol] (compound dose: 10 uM) | 0.977 ± 0.051 | 1.008 ± 0.0013
7 | CC(=O)OC/C=C(C)/C=C/C=C(C)/C=C/C1=C(C)CCCC1(C)C [Retinyl acetate] (compound dose: 10 uM) | 0.9487 ± 0.0087 | 0.753 ± 0.084
8 | C[C@]12C[C@@H](O)[C@@H]3C[C@@]1(O[C@@H]1O[C@H](CO)[C@@H](O)[C@H](O)[C@H]1O)[C@@]3(COC(=O)c1ccccc1)C(=O)O2 [Albiflorin] (compound dose: 10 uM) | 0.963 ± 0.031 | 0.908 ± 0.031
9 | OCC1=C[C@@H](O)[C@]2(O[C@@H]3O[C@H](CO)[C@@H](O)[C@H](O)[C@H]3O[C@@H]3O[C@H](CO)[C@@H](O)[C@H](O)[C@H]3O)C=CO[C@@H](O[C@@H]3O[C@H](CO)[C@@H](O)[C@H](O)[C@H]3O)[C@H]12 [Rehmannioside D] (compound dose: 10 uM) | 1.05 ± 0.29 | 0.941 ± 0.072
10 | O=c1c(-c2ccc(O)cc2)coc2c([C@@H]3O[C@H](CO)[C@@H](O)[C@H](O)[C@H]3O)c(O)ccc12 [Puerarin] (compound dose: 10 uM) | 0.944 ± 0.027 | 0.927 ± 0.033
11 | O=C(O)c1cccnc1 [Nicotinic acid] (compound dose: 10 uM) | 0.917 ± 0.043 | 0.945 ± 0.13
12 | COC(=O)C1=CO[C@@H](O)[C@@H]2C(CO)=CC[C@H]12 [Genipin] (compound dose: 10 uM) | 1 ± 0.026 | 0.76 ± 0.052
13 | CC12CCC(CC1=O)C2(C)C (stereo not given) [Camphor] (compound dose: 10 uM) | 0.977 ± 0.016 | 0.832 ± 0.21
14 | CC1(C)C[C@@H](O)[C@]2(C)CC[C@]3(C)C(=CC[C@@H]4[C@@]5(C)CC[C@H](O)[C@](C)(CO)[C@@H]5CC[C@]43C)[C@@H]2C1 [Soyasapogenol B] (compound dose: 10 uM) | 1.02 ± 0.018 | 0.744 ± 0.025
15 | C=C1CC/C=C(\C)CC[C@@H]2[C@@H]1CC2(C)C [β-Caryophyllene] (compound dose: 10 uM) | 0.9919 ± 0.0069 | 0.844 ± 0.19
16 | CC1(C)CC[C@]2(C(=O)O[C@@H]3O[C@H](CO[C@@H]4O[C@H](CO)[C@@H](O)[C@H](O)[C@H]4O)[C@@H](O)[C@H](O)[C@H]3O)CC[C@]3(C)C(=CC[C@@H]4[C@@]5(C)CC[C@H](O[C@@H]6OC[C@H](O)[C@H](O)[C@H]6O)[C@@](C)(CO)[C@@H]5CC[C@]43C)[C@@H]2C1 [Asperosaponin VI] (compound dose: 10 uM) | 0.9877 ± 0.0023 | 0.748 ± 0.087
17 | C=C1[C@H](OC(=O)c2cccnc2)C[C@H]2[C@@H](/C=C(\C)C(=O)[C@@]3(OC(C)=O)C[C@H](C)[C@H](OC(=O)c4ccccc4)[C@@H]3[C@H]1OC(C)=O)C2(C)C [Euphorbia factor L9] (compound dose: 10 uM) | 1.07 ± 0.095 | 0.226 ± 0.028
18 | CC(C)=CCC[C@](C)(O[C@@H]1O[C@H](CO)[C@@H](O)[C@H](O)[C@H]1O)[C@H]1CC[C@]2(C)[C@@H]1[C@H](O)C[C@@H]1[C@@]3(C)CC[C@H](O)C(C)(C)[C@@H]3[C@@H](O)C[C@]12C [Ginsenoside F1] (compound dose: 10 uM) | 0.982 ± 0.05 | 1.13 ± 0.066

Row | Structure (SMILES) | cell viability [1] | kynurenine production [2]
19 | CCCCCC(=O)O[C@@H]1[C@@H](C)[C@@]2(O)[C@@H](C=C(CO)C[C@]3(O)C(=O)C(C)=C[C@@H]23)[C@@H]2C(C)(C)[C@]12OC(=O)CCCCC [Phorbol 12, 13-Dihexanoate] (compound dose: 10 uM) | 1.05 ± 0.076 | 0.896 ± 0.056
20 | CC1=CC[C@@H](C(C)(C)O)CC1 [(-)-α-Terpineol] (compound dose: 10 uM) | 1.07 ± 0.061 | 0.84 ± 0.24
21 | CC1=CC[C@@H](C(C)(C)O)CC1 [α terpineol (mixed)] (compound dose: 10 uM) | 0.977 ± 0.065 | 0.876 ± 0.082
22 | COC(=O)[C@]1(C)CC[C@]2(C(=O)O[C@@H]3O[C@H](CO)[C@@H](O)[C@H](O)[C@H]3O)CC[C@]3(C)C(=CC[C@@H]4[C@@]5(C)C[C@H](O)[C@H](O[C@@H]6OC[C@@H](O[C@@H]7O[C@H](CO)[C@@H](O)[C@H](O)[C@H]7O)[C@H](O)[C@H]6O)[C@@](C)(CO)C5CC[C@]43C)[C@H]2C1 (stereo not given in full) [Esculentoside H] (compound dose: 10 uM) | 0.984 ± 0.043 | 0.825 ± 0.099
23 | CC(C)(O[C@@H]1O[C@H](CO)[C@@H](O)[C@H](O)[C@H]1O)[C@@H]1CC[C@](O)(CO)[C@H]2CC(=O)[C@@](C)(O)[C@@H]2C1 [Atractyloside A] (compound dose: 10 uM) | 0.986 ± 0.03 | 0.854 ± 0.057
24 | CC(=O)O[C@@H]1C[C@@]23C[C@@]24CC[C@H](O[C@@H]2OC[C@H](O)[C@H](O)[C@H]2O)C(C)(C)[C@@H]4CC[C@H]3[C@]2(C)[C@@H](O)[C@]34O[C@H](C[C@@H](C)[C@@H]3[C@@]12C)[C@@H](C(C)(C)O)O4 [Cimiracemoside D] (compound dose: 10 uM) | 1.02 ± 0.086 | 1.16 ± 0.22
25 | C[C@H]1O[C@@H](O[C@H]2CC[C@@]3(C)[C@@H](CC[C@]4(C)[C@@H]3C=C[C@]35OC[C@@]6(CCC(C)(C)C[C@H]63)[C@H](O)C[C@]54C)[C@]2(C)CO)[C@H](O)[C@@H](O[C@@H]2O[C@H](CO)[C@@H](O)[C@H](O)[C@H]2O)[C@H]1O [Saikosaponin D] (compound dose: 10 uM) | 0.922 ± 0.044 | 0.603 ± 0.2
26 | C[C@@H]1[C@H]2[C@H](O[C@@H]3O[C@H](CO)[C@@H](O)[C@H](O)[C@H]3O)OC=C(C(=O)O)[C@H]2C[C@@H]1O [Loganic acid] (compound dose: 10 uM) | 0.999 ± 0.016 | 1.01 ± 0.16
27 | CC1(C)CC[C@]2(C(=O)O)CC[C@]3(C)C(=CC[C@@H]4[C@@]5(C)CC[C@H](O)[C@@](C)(CO)[C@@H]5CC[C@]43C)[C@@H]2C1 [Hederagenin] (compound dose: 10 uM) | 1.06 ± 0.2 | 1.07 ± 0.014
28 | CC1OC(OC2C(OC3CCC4(C)C(CCC5(C)C4CC=C4C6CC(C)(C)CCC6(C(=O)OC6OC(COC7OC(CO)C(O)C(O)C7O)C(O)C(O)C6O)CCC45C)C3(C)CO)OCC(O)C2O)C(O)C(O)C1O (stereo not given) [Dipsacoside B] (compound dose: 10 uM) | 0.976 ± 0.042 | 0.861 ± 0.32
29 | CC1(C)CC[C@]2(C(=O)O)[C@H](O)C[C@]3(C)C(=CC[C@@H]4[C@@]5(C)CC[C@H](O)[C@@](C)(C=O)[C@@H]5CC[C@]43C)[C@@H]2C1 [Quillaic acid] (compound dose: 10 uM) | 1.01 ± 0.015 | 1.11 ± 0.018
30 | CC(C)=CCC[C@](C)(O[C@@H]1O[C@H](CO)[C@@H](O)[C@H](O)[C@H]1O)[C@H]1CC[C@]2(C)[C@@H]1[C@H](O)C[C@@H]1[C@@]3(C)CC[C@H](O)C(C)(C)[C@@H]3[C@@H](O[C@@H]3O[C@H](CO)[C@@H](O)[C@H](O)[C@H]3O)C[C@]12C [Ginsenoside Rg1] (compound dose: 10 uM) | 0.975 ± 0.025 | 0.782 ± 0.22
31 | C[C@H]1O[C@@H](O[C@H]2CC[C@@]3(C)[C@@H](CC[C@]4(C)[C@@H]3C=CC3=C5CC(C)(C)CC[C@]5(CO)[C@@H](O)C[C@]34C)[C@]2(C)CO)[C@H](O[C@@H]2O[C@H](CO)[C@@H](O)[C@H](O)[C@H]2O)[C@@H](O[C@@H]2O[C@H](CO)[C@@H](O)[C@H](O)[C@H]2O)[C@H]1O [Buddlejasaponin IVb] (compound dose: 10 uM) | 1.07 ± 0.067 | 1.34 ± 0.071
32 | C=CC(=C)CCC=C(C)C [Myrcene] (compound dose: 10 uM) | 1.02 ± 0.055 | 0.867 ± 0.1
33 | C=C1[C@H](OC(C)=O)[C@@H](OC(C)=O)[C@@H](OC(C)=O)C(C)(C)/C=C/[C@H](C)[C@H](OC(C)=O)[C@@]2(O)C[C@@](C)(OC(C)=O)[C@H](OC(=O)c3ccccc3)[C@@H]2[C@H]1OC(C)=O [Jatrophane 2] (compound dose: 10 uM) | 1.08 ± 0.062 | 0.926 ± 0.049
34 | CC1(C)CC[C@]2(CO)CC[C@]3(C)C(=CC[C@@H]4[C@@]5(C)CC[C@H](O)C(C)(C)[C@@H]5CC[C@]43C)[C@@H]2C1 [Erythrodiol] (compound dose: 10 uM) | 1.08 ± 0.031 | 0.842 ± 0.14
35 | C=C(C)[C@H]1C=C[C@@](C)(O)CC1 [cis-Isolimonenol] (compound dose: 10 uM) | 0.972 ± 0.02 | 0.813 ± 0.11
